Reference: PubChem BioAssay (NCATS)
Records with an inconclusive call do not appear. Entries that show only a call come without a potency. Activity calls are given as the source filed them. Unless noted, the call rests on the fitted dose curve; in most records, active means well fitted curve in the direction sought with a large enough effect; inconclusive means small, poorly fitted or top-dose-only effect, or another doubt; inactive means no such curve, though single readings can be large; an effect the other way counts as inactive or inconclusive.

Columns and labels:
[1] = biological target: Cytochrome P450 2C19 (Homo sapiens) (UniProt P33261); experiment: qHTS Assay for Inhibitors and Substrates of Cytochrome P450 2C19 (AID 899); further: nearly all actives have a fitted effect of over 60% in size
Summary of the method: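 In 50mM KPO4, the reaction held 5nM enzyme and KM-level (10uM) Luciferin-H EGE; it ran 60 min at 37C after NADPH regeneration and a 10 min compound preincubation. Luminescence values were scaled to 57uM ketoconazole as complete inhibition.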

[2] = biological target: Cytochrome P450 3A4 (Homo sapiens) (UniProt P08684); experiment: qHTS Assay for Inhibitors and Substrates of Cytochrome P450 3A4 (AID 884); further: nearly all actives have a fitted effect of over 50% in size; further: potency means the concentration at half of the fitted maximal effect
Summary of the method: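 Luminescent readout of luciferin produced by CYP3A4 (20 nM) dealkylation of Luciferin-PPXE, 25 uM (its KM). NADPH-driven reaction ran 60 min at RT after 10 min compound preincubation; data scaled to 57 uM ketoconazole as 100% inhibition.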

[3] = biological target: Cytochrome P450 3A4 (Homo sapiens) (UniProt P08684); experiment: qHTS Assay for Activators of Cytochrome P450 3A4 (AID 885); further: nearly all actives have a fitted effect of over 65% in size
Summary of the method: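 Activators are scored by enhanced luminescence from CYP3A4 conversion of luciferin-PPXE (25uM, equal to KM) to luciferin, after 60 min at RT with an NADPH-regenerating system.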

[4] = Confirmation and Secondary Assay for Modulators of Hemoglobin Beta Chain Splicing at IVS2 654 locus (AID 910);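 further: per-well total GFP intensity by laser scanning cytometry after 2-day treatment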
Summary of the method: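 HeLa cells stably carrying EGFP interrupted by mutant beta-globin IVS2-654 intron (CMV-driven) were treated with compound for 2 days at 37C; corrected splicing was scored as total peak GFP intensity per well (488 nm excitation, 500-520 nm emission).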

[5] = Confirmation and Secondary Assay for Modulators of Hemoglobin Beta Chain Splicing at IVS2 705 locus (AID 930);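 further: HeLa cells stably expressing the EGFP-705 splicing reporter; GFP fluorescence per well restored by corrected splicing of the IVS2-705 intron in EGFP; series mostly up to about 46 µM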
Summary of the method: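 First, HeLa EGFP-705 cells are seeded at 500/well in Optimem with 2% FCS and left overnight. Next, compound or DMSO is added for 2 days. Finally wells are laser-scanned and total peak GFP intensity scored.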

[6] = qHTS Assay for Identification of Small Molecule Antagonists for NFkB Signaling Pathway (AID 895; active means well fitted inhibition curve with a large enough effect in the signal ratio, with a control signal flat, not every such curve was filed as active; the % refers to the signal ratio)
Summary of the method: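 NFkB-bla ME-180 cervical carcinoma cells with beta-lactamase reporter under NFkB response element; compounds added, then TNF alpha at 10 pM final (EC50), 5 h at 37 C. LiveBLAzer substrate 2 h, room temperature; emission 460/530 nm at 405 nm excitation.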

[7] = qHTS Assay for Identification of Small Molecule Agonists for Thrombopoietin (TPO) Signaling Pathway (AID 917); conditions: TPO signaling pathway reporter cells, agonist qHTS; stimulated with TPO at its EC50; further: potency means the concentration at half of the fitted maximal effect
Summary of the method: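 Stimulation at the TPO EC50 (26 pM final) was used to detect activators. Ba/F3 mouse cells bearing human TPO receptor and a luciferase reporter under the Glycoprotein IIb promoter were exposed to compounds for 24 hrs at 37 C.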

[8] = biological target: Muscarinic acetylcholine receptor M1 (Rattus norvegicus) (UniProt P08482); experiment: qHTS Assay for Antagonists of Acetylcholine Muscarinic M1 Receptor: Measurement of IP-One Response (AID 944); further: nearly all actives have a fitted effect of over 75% in size
Summary of the method: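 Read-out: HTRF competition between d2-IP1 and Eu-cryptate anti-IP1 antibody, emission 620 and 665 nm. Stimulus was carbachol, EC80 (200 nM), for 30 min in M1-CHO cells (rat receptor), after 10 min compound pre-treatment.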

[9] = biological target: Pyruvate kinase (Leishmania mexicana) (UniProt Q27686); experiment: qHTS Validation Assay for Inhibitors of Leishmania Mexicana Pyruvate Kinase (AID 945)
Summary of the method: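 qHTS eight-point titrations against 0.2 nM LmPYK (E451W) in imidazole buffer pH 7.2 with 0.5 mM PEP, 0.1 mM ADP; 1 h, room temperature. Readout: PKLight luminescence, normalized to neutral DMSO wells.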

[10] = biological target: Pyruvate kinase PKM (Homo sapiens) (UniProt P14618); experiment: qHTS Assay for Activators of Human Muscle Pyruvate Kinase (AID 954; active means well fitted curve in the direction sought with a large enough effect, not every such curve was filed as active)
Summary of the method: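 PKM2, human, >95% pure, 0.1 nM; PEP 0.5 mM (Km), ADP 0.1 mM; 50 mM imidazole pH 7.2, 50 mM KCl, 0.01% Tween 20, 0.05% BSA; 1 h RT; luciferase luminescence readout.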

Cytochrome P450 3A4 (Homo sapiens), sequence (P08684 whole entry, looked up): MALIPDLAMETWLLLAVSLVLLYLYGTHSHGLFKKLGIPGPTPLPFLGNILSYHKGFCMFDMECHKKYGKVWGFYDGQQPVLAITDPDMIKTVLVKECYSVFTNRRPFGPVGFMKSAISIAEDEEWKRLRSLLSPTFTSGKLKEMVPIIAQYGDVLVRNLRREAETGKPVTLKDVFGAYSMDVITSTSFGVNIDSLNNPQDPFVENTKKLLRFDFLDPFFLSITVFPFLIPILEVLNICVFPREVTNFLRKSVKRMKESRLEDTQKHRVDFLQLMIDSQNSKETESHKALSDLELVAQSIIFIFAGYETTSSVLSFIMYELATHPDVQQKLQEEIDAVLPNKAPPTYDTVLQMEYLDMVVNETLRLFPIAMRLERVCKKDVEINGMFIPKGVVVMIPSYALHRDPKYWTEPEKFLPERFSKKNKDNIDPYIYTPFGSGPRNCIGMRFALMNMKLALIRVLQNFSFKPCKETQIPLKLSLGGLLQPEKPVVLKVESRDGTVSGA
Pyruvate kinase (Leishmania mexicana), sequence (Q27686 2-499 E452W): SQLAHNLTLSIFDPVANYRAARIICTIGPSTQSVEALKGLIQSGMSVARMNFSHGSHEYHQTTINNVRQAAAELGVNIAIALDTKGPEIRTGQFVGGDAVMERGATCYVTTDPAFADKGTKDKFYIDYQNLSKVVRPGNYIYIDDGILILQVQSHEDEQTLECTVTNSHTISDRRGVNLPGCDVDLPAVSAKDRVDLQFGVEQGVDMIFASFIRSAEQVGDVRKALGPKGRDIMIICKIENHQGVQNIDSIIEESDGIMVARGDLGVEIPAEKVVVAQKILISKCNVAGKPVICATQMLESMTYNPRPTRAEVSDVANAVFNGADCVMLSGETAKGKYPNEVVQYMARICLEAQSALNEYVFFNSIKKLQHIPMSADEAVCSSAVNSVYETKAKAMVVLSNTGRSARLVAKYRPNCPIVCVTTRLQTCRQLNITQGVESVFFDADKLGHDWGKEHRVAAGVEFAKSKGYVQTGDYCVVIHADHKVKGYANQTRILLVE
Muscarinic acetylcholine receptor M1 (Rattus norvegicus), sequence (P08482 whole entry, looked up): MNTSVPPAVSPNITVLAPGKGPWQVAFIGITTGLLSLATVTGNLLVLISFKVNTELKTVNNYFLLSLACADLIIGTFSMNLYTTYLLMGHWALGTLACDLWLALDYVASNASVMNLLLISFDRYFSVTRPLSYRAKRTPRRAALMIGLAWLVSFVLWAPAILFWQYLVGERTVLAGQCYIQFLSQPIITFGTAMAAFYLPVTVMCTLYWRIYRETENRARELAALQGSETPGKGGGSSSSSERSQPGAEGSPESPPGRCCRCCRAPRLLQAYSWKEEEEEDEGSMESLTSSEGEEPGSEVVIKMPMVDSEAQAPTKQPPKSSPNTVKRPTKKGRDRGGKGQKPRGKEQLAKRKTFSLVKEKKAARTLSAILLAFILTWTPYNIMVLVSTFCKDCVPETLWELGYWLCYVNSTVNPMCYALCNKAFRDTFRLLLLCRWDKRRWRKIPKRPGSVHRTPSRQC
Cytochrome P450 2C19 (Homo sapiens), sequence (P33261 whole entry, looked up): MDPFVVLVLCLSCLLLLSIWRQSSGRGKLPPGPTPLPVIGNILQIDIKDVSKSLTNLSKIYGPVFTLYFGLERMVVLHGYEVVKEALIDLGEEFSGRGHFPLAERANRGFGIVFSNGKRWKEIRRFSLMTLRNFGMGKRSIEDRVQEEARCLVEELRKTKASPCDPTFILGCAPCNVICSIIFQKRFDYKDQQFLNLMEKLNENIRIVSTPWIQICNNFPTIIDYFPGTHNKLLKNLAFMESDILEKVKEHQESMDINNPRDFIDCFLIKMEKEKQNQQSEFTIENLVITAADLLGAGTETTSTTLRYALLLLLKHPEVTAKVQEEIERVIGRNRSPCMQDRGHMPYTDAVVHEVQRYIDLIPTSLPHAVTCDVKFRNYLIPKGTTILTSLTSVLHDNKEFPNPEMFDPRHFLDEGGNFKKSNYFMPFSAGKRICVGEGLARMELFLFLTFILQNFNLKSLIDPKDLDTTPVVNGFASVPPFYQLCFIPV
Pyruvate kinase PKM (Homo sapiens), sequence (P14618 whole entry, looked up): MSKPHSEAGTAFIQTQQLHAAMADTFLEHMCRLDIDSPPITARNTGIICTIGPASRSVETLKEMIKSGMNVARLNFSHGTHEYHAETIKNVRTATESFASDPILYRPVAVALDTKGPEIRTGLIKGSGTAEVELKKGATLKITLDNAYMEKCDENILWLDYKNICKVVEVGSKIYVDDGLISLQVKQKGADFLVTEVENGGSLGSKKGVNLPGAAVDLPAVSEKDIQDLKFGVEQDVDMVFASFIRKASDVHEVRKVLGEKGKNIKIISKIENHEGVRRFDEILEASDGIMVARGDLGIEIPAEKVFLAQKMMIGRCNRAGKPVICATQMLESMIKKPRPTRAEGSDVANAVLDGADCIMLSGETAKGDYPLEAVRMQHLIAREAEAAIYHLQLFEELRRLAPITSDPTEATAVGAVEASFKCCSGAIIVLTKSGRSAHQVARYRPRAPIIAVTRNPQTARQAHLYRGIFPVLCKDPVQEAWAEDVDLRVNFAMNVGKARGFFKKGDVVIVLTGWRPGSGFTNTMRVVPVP

Q: For `O=C(O)[C@H](Cc1c[nH]c2ccccc12)N1C(=O)c2ccccc2C1=O`, which outcome [1] is on record?
A: The outcome was “inactive”.

Q: What does the source list for `O=C(O)c1ccc2cc(-c3ccc(O)c(C45CC6CC(CC(C6)C4)C5)c3)ccc2c1`?
A: Potency [2]: 31.6 µM (active); outcome [3]: inactive

Q: For `COc1c(N2C[C@@H]3CCCN[C@H]3C2)c(F)cc2c(=O)c(C(=O)O)cn(C3CC3)c12`, which Potency [2] is on record?
A: Its Potency is “inactive”.

Q: What about the outcome [4] of the same compound?
A: Its outcome is “inactive”.

Q: And the outcome [5]?
A: The outcome was “inactive”.

Q: Which outcome [4] does the source give for `Nc1ccc(S(=O)(=O)Nc2ncccn2)cc1` here?
A: The outcome was “inactive”.

Q: What about the outcome [5] of the same compound?
A: Its outcome is “inactive”.

Q: For `O=c1c2ccccc2nc2n1CCc1c-2[nH]c2ccccc12`, which outcome [3] is on record?
A: Its outcome is “inactive”.

Q: And the outcome [6]?
A: Its outcome is “inactive”.

Q: What about the Potency [7] of the same compound?
A: Its Potency is 0.316 µM (active).

Q: What about the outcome [8] of the same compound?
A: Its outcome is “inactive”.

Q: And the outcome [9]?
A: Its outcome is “inactive”.

Q: And the outcome [10]?
A: Its outcome is “inactive”.

Q: Which Potency [2] does the source give for `CC(C)c1ccc(Cn2ccc3c4c(N)nc(NC5CC5)nc4ccc32)cc1` here?
A: Its Potency is 6.31 µM (active).

Q: And the outcome [3]?
A: Its outcome is “inactive”.

Q: With `CC[C@@]1(O)C(=O)OCc2c1cc1n(c2=O)Cc2cc3cc(O)ccc3nc2-1` as the compound, how does the outcome [5] read?
A: The outcome was “inactive”.

Q: Which results are given for `Cc1coc2c1C(=O)C(=O)c1c-2ccc2c1CCCC2(C)C`?
A: Potency [2]: inactive; outcome [4]: inactive; outcome [5]: inactive
